Data from PubChem BioAssay.
Records with an inconclusive call do not appear. The source made the active and inactive calls.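 The calls were made as follows, unless noted: active = normalized viability below 100% at a tested concentration; inactive = the rest.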

Columns and labels:
[1] = growth inhibition of DIPG glioma cells, dose response, cell-based, SU-DIPG-XVII, MIPE5.0, CellTiter-Glo, qHTS (AID 1347060; cut-off not given, nearly all actives have AC50 up to about 26 µM;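 also: cells exposed to compound for 48 hours before viability readout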); settings: SU-DIPG-XVII viability, CellTiter-Glo ATP luminescence
[2] = growth inhibition of DIPG glioma cells, dose response, cell-based, JHH-DIPG-1, MIPE4.0, CellTiter-Glo, qHTS (AID 1347062; cut-off not given, nearly all actives have AC50 up to about 27 µM;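 as to AC50: cells exposed to compound for two days before readout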); settings: JHH-DIPG-1 viability, CellTiter-Glo ATP luminescence
[3] = growth inhibition of DIPG glioma cells, dose response, cell-based, SU-DIPG-XIII, MIPE5.0, CellTiter-Glo, qHTS (AID 1347064; cut-off not given, nearly all actives have AC50 up to about 23 µM;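 also: cells exposed to compound for 48 hours before the viability read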); settings: SU-DIPG-XIII viability, CellTiter-Glo ATP luminescence
[4] = viability loss in pontine glioma line – cell-based, SU-DIPG-XXV, MIPE5.0, CellTiter-Glo, qHTS, dose response (AID 1347065; cut-off not given, nearly all actives have AC50 up to about 26 µM;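 also: cells exposed to compound for 48 hours before ATP readout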); settings: CellTiter-Glo ATP luminescence
[5] = SU-DIPG-VI glioma cell viability, MIPE4.0 library, CellTiter-Glo luminescence, qHTS (AID 1347066; cut-off not given, nearly all actives have AC50 up to about 30 µM;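 also: cells exposed to compound for 48 hours before readout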); settings: CellTiter-Glo ATP luminescence
[6] = JHH-DIPG-1 glioma cell viability, MIPE5.0 library, CellTiter-Glo luminescence, qHTS (AID 1347067; cut-off not given, nearly all actives have AC50 up to about 26 µM;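 also: cells exposed to compound for 48 hours before readout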); settings: JHH-DIPG-1 glioma viability, CellTiter-Glo ATP luminescence
[7] = SU-DIPG-XXV glioma cell viability, MIPE5.0 library, qHTS (AID 1347068; cut-off not given, nearly all actives have IC50 up to about 30 µM;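 as to IC50: cells exposed to compound for 48 hours before viability readout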)
[8] = sensitizers of A549 cells to miR-34 induction, primary screen, imaging, A549 dox-inducible miR-34, nuclei and caspase counts (AID 1347080;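 active = compounds whose cell count with miR-34 switched on is under 0.7 times the count with it off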); settings: A549 miR-34 inducible, Hoechst nuclei count, 48 h
[9] = modifiers of HSF1 nuclear foci, imaging, Selleck Cancer Library (AID 1347162; in the data active = plate-normalised HSF1 focus index below about 0.46); settings: human cells, at 10 µM; SSMD: measured here: HSF1 foci SSMD mean; cell count: measured here: cell number; plate-normalised HSF1 focus index: stronger effect = lower value
[10] = survival rescue of mitochondrial mutant cells in low glucose, primary screen, MELAS cybrids, Rieske KO mouse fibroblasts, CellTiter-Glo (AID 1508586;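 active = mean z-score across replicates of 1.96 or higher in either the MELAS or the Rieske mutant cell line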;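 also: z relative to plate mean and SD of compound and empty wells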)
[11] = ovarian cancer cell viability with rucaparib, profiling panel, oncology-focused library, rucaparib conditional (AID 1508598); settings: patient-derived ovarian cancer cells, CellTiter-Glo viability, 144 h, stronger effect = lower value
[12] = LFS_MB_P medulloblastoma growth inhibition, cell-based, chromothripsis tumors, cisplatin or BGB combos (AID 1671449; in the data active = inhibition above about 80%;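 also: cells exposed for 96 hours; 0% = vehicle DMSO and 100% = killing by high DMSO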); settings: LFS_MB_P medulloblastoma cells
[13] = HDN33 neuroblastoma growth inhibition, cell-based, chromothripsis tumors, cisplatin or BGB combos (AID 1671450; in the data active = inhibition above about 80%;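 also: cells exposed to compound for four days; 0% = vehicle DMSO and 100% = cell killing by high DMSO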); settings: HDN33 neuroblastoma cells, stronger effect = higher value
[14] = ICB984 medulloblastoma cell growth inhibition, synergistic combos for chromothripsis tumors, cisplatin or BGB combos (AID 1671451; call rule not given here;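 also: cells exposed for 96 hours before readout; 0% = vehicle DMSO and 100% = killing by high DMSO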); settings: ICB984 medulloblastoma cells, drug combinations, stronger effect = higher value
[15] = HTB85 osteosarcoma cell growth inhibition, synergistic combos for chromothripsis tumors, BGB or cisplatin IC20 combos (AID 1671453; in the data active = inhibition above about 80%;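 also: cells exposed for 96 hours before readout; 0% = vehicle DMSO and 100% = high DMSO killing control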); settings: HTB85 osteosarcoma cells, drug combinations, stronger effect = higher value
[16] = MDA-MB-436 breast carcinoma cell growth inhibition, synergistic combos for chromothripsis tumors, BGB or cisplatin combos (AID 1671458; call rule not given here;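 also: cells exposed for 96 hours; 0% = vehicle DMSO and 100% = killing by high DMSO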); settings: MDA-MB-436 breast carcinoma growth inhibition, drug combinations, stronger effect = higher value
[17] = growth inhibition of BT084 medulloblastoma cells, cell-based, ICGC_MB145, cisplatin and BGB IC40 combos (AID 1671461; in the data active = inhibition above about 80%;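 also: cells exposed to drugs for 96 hours; 0% = vehicle DMSO and 100% = high DMSO full killing control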); settings: drug combinations, stronger effect = higher value
[18] = growth inhibition of RCMB18 medulloblastoma cells, cell-based, cisplatin and BGB IC40 combos (AID 1671462; in the data active = inhibition above about 80%;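 also: cells exposed to compound for four days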); settings: stronger effect = higher value
[19] = growth inhibition of CRL1545 osteosarcoma cells, cell-based, cisplatin and BGB IC20 combos (AID 1671464; in the data active = inhibition above about 80%;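 also: cells exposed to compound for 96 hours before readout; 0% = vehicle DMSO and 100% = high DMSO killing control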); settings: stronger effect = higher value
[20] = measured here: with BGB IC20 combination, at 0.5 µM
[21] = measured here: with cisplatin IC20 combination, at 0.5 µM

Nc1ccccc1NC(=O)c1ccc(CNc2nccc(-c3cccnc3)n2)cc1
AC50 [1]: 2630 nM (active) | AC50 [2]: 1480 nM (active) | AC50 [3]: 1480 nM (active) | AC50 [4]: 590 nM (active) | AC50 [5]: 1180 nM (active) | AC50 [6]: 1180 nM (active) | IC50 [7]: 2630 nM (active) | fold change ([8]; stronger effect = lower value, cell number ratio, induced over uninduced): 1.16 (inactive) | fold change ([8]; measured here: relative caspase fold change +Dox/-Dox): 0.733 | cell count ([8]; measured here: total cells with miR-34 induction, stronger effect = lower value): 1740 | cell count ([8]; measured here: total cells without miR-34 induction): 1500 | SSMD [9]: 2.12 | cell count [9]: 7260 | plate-normalised HSF1 focus index [9]: 1.13 (inactive) | z-score ([10]; MELAS cybrid survival, CellTiter-Glo 48 h, stronger effect = higher value): -0.546 (inactive) | z-score ([10]; Rieske KO mouse fibroblast survival, CellTiter-Glo 72 h): -2.11 | viability ([11]; at 0.000305 µM, OCI-C5x cells, with rucaparib 10 µM, 100% = cells with rucaparib alone): 107% (inactive) | viability ([11]; at 0.000305 µM, OCI-C5x cells, without rucaparib): 111% (inactive) | viability ([11]; at 0.000305 µM, OCI-P5x cells, with rucaparib 20 µM, 100% = cells with rucaparib alone): 122% (inactive) | viability ([11]; at 0.000305 µM, OCI-P5x cells, without rucaparib): 119% (inactive) | viability ([11]; at 0.00122 µM, OCI-C5x cells, with rucaparib 10 µM, 100% = cells with rucaparib alone): 112% (inactive) | viability ([11]; at 0.00122 µM, OCI-C5x cells, without rucaparib): 110% (inactive) | viability ([11]; at 0.00122 µM, OCI-P5x cells, with rucaparib 20 µM, 100% = cells with rucaparib alone): 110% (inactive) | viability ([11]; at 0.00122 µM, OCI-P5x cells, without rucaparib): 116% (inactive) | viability ([11]; at 0.00488 µM, OCI-C5x cells, with rucaparib 10 µM, 100% = cells with rucaparib alone): 118% (inactive) | viability ([11]; at 0.00488 µM, OCI-C5x cells, without rucaparib): 115% (inactive) | viability ([11]; at 0.00488 µM, OCI-P5x cells, with rucaparib 20 µM, 100% = cells with rucaparib alone): 107% (inactive) | viability ([11]; at 0.00488 µM, OCI-P5x cells, without rucaparib): 108% (inactive) | viability ([11]; at 0.0195 µM, OCI-C5x cells, with rucaparib 10 µM, 100% = cells with rucaparib alone): 119% (inactive) | viability ([11]; at 0.0195 µM, OCI-C5x cells, without rucaparib): 117% (inactive) | viability ([11]; at 0.0195 µM, OCI-P5x cells, with rucaparib 20 µM, 100% = cells with rucaparib alone): 101% (inactive) | viability ([11]; at 0.0195 µM, OCI-P5x cells, without rucaparib): 96.7% (active) | viability ([11]; at 0.0781 µM, OCI-C5x cells, with rucaparib 10 µM, 100% = cells with rucaparib alone): 110% (inactive) | viability ([11]; at 0.0781 µM, OCI-C5x cells, without rucaparib): 101% (inactive) | viability ([11]; at 0.0781 µM, OCI-P5x cells, with rucaparib 20 µM, 100% = cells with rucaparib alone): 103% (inactive) | viability ([11]; at 0.0781 µM, OCI-P5x cells, without rucaparib): 94.4% (active) | viability ([11]; at 0.313 µM, OCI-C5x cells, with rucaparib 10 µM, 100% = cells with rucaparib alone): 67.3% (active) | viability ([11]; at 0.313 µM, OCI-C5x cells, without rucaparib): 71.1% (active) | viability ([11]; at 0.313 µM, OCI-P5x cells, with rucaparib 20 µM, 100% = cells with rucaparib alone): 72% (active) | viability ([11]; at 0.313 µM, OCI-P5x cells, without rucaparib): 77.1% (active) | viability ([11]; at 1.25 µM, OCI-C5x cells, with rucaparib 10 µM, 100% = cells with rucaparib alone): 6.09% (active) | viability ([11]; at 1.25 µM, OCI-C5x cells, without rucaparib): 5.69% (active) | viability ([11]; at 1.25 µM, OCI-P5x cells, with rucaparib 20 µM, 100% = cells with rucaparib alone): 15.2% (active) | viability ([11]; at 1.25 µM, OCI-P5x cells, without rucaparib): 19.7% (active) | viability ([11]; at 5 µM, OCI-C5x cells, with rucaparib 10 µM, 100% = cells with rucaparib alone): 5.71% (active) | viability ([11]; at 5 µM, OCI-C5x cells, without rucaparib): 5.7% (active) | viability ([11]; at 5 µM, OCI-P5x cells, with rucaparib 20 µM, 100% = cells with rucaparib alone): 9.81% (active) | viability ([11]; at 5 µM, OCI-P5x cells, without rucaparib): 8.93% (active) | inhibition ([12]; at 0.5 µM, stronger effect = higher value): 2.35% (inactive) | inhibition ([12]; measured here: combination with BGB IC20, at 0.005 µM): -20.9% | inhibition ([12]; measured here: combination with BGB IC40, at 0.005 µM): -59.1% | inhibition ([12]; measured here: combination with BGB IC40, at 0.05 µM): -23.9% | inhibition ([12]; measured here: combination with cisplatin, at 0.5 µM, stronger effect = higher value): 45.4% | inhibition ([12]; measured here: combination with cisplatin, at 5 µM, stronger effect = higher value): 109% | inhibition ([13]; BGB combo, at 5 µM): 98.8% | inhibition ([13]; at 0.5 µM): 51.5% (inactive) | inhibition ([13]; cisplatin combo, at 5 µM): 100% | inhibition [13, 20]: 59.9% | inhibition [13, 21]: 50.6% | inhibition ([13]; single agent, at 5 µM): 99.4% | inhibition ([14]; BGB IC20 combo, at 0.005 µM): 8.79% | inhibition ([14]; BGB IC40 combo, at 0.005 µM): 19.9% | inhibition ([14]; BGB IC40 combo, at 0.05 µM): 92.5% | inhibition ([14]; at 0.5 µM): -29.5% (inactive) | inhibition ([14]; cisplatin combo, at 0.05 µM): 92.7% | inhibition ([14]; cisplatin combo, at 0.5 µM): -33.3% | inhibition ([14]; cisplatin combo, at 5 µM): -7.7% | inhibition ([14]; measured here: 5 uM single agent, at 5 µM): -12.8% | inhibition ([15]; at 0.5 µM): 18.4% (inactive) | inhibition ([15]; measured here: with BGB IC20, at 0.5 µM): 20.6% | inhibition ([15]; measured here: with BGB IC20, at 5 µM): 98.9% | inhibition ([15]; measured here: with cisplatin IC20, at 0.5 µM): 17.4% | inhibition ([15]; measured here: with cisplatin IC20, at 5 µM): 99.2% | inhibition ([15]; single agent, at 5 µM): 99.2% | inhibition ([16]; at 0.5 µM): 23.7% (inactive) | inhibition ([16]; measured here: BGB combination, at 0.5 µM): 20.7% | inhibition ([16]; measured here: BGB combination, at 5 µM): 64.6% | inhibition ([16]; measured here: cisplatin combination, at 0.5 µM): 9.8% | inhibition ([16]; measured here: cisplatin combination, at 5 µM): 64% | inhibition ([17]; at 0.5 µM): 50.1% (inactive) | inhibition ([17]; cisplatin combination, at 0.5 µM): 50.8% | inhibition ([17]; cisplatin combination, at 5 µM): 83.4% | inhibition ([17]; measured here: BGB IC40 combination 0.05 uM, at 0.05 µM): -5.63% | inhibition ([17]; single agent, at 5 µM): 99.8% | inhibition ([18]; at 0.5 µM): 56.4% (inactive) | inhibition ([18]; cisplatin combo, at 5 µM): 95.3% | inhibition ([18]; measured here: BGB IC40 combination, at 0.05 µM): -6.4% | inhibition ([18]; measured here: combination with cisplatin, at 0.5 µM): 76.3% | inhibition ([18]; single agent, at 5 µM): 94.7% | inhibition ([19]; at 0.5 µM): 66.9% (inactive) | inhibition [19, 20]: 49.6% | inhibition [19, 21]: 75.1% | inhibition ([19]; single agent, at 0.05 µM): 31.7% | inhibition ([19]; single agent, at 5 µM): 90.8%

CC[C@]12C=CCN3CC[C@@]4(c5cc([C@@]6(C(=O)OC)C[C@H]7C[C@@H](C(C)(F)F)CN(Cc8c6[nH]c6ccccc86)C7)c(OC)cc5N(C)[C@H]4[C@@](O)(C(=O)OC)[C@@H]1OC(C)=O)[C@@H]32
AC50 [1]: 78.3 nM (active) | AC50 [2]: 469 nM (active) | AC50 [3]: 1750 nM (active) | AC50 [4]: 111 nM (active) | AC50 [5]: 8330 nM (active) | AC50 [6]: 312 nM (active) | IC50 [7]: 350 nM (active)

COc1ccc(C2=N[C@H](c3ccc(Cl)cc3)[C@H](c3ccc(Cl)cc3)N2C(=O)N2CCNC(=O)C2)c(OC(C)C)c1
AC50 [1]: 14800 nM (active) | AC50 [2]: 23500 nM (active) | AC50 [3]: 16600 nM (active) | AC50 [4]: 10500 nM (active) | outcome [5]: inactive | outcome [7]: inactive

Cn1cc(/C=C/C(=O)c2cccc(F)c2)cc1/C=C/C(=O)NO
AC50 [1]: 3720 nM (active) | outcome [2]: inactive | AC50 [3]: 2350 nM (active) | AC50 [4]: 5250 nM (active) | outcome [5]: inactive | AC50 [6]: 13200 nM (active)

COc1cc(N2CCC(N3CCN(C)CC3)CC2)ccc1Nc1ncnc(Nc2ccccc2S(=O)(=O)C(C)C)n1
AC50 [1]: 6610 nM (active) | AC50 [2]: 14800 nM (active) | AC50 [3]: 5250 nM (active) | AC50 [4]: 3720 nM (active) | AC50 [6]: 16600 nM (active) | outcome [7]: inactive

COc1ccc(/C=C\c2cc(OC)c(OC)c(OC)c2)cc1NC(=O)[C@H](N)CO
AC50 [1]: 83.3 nM (active) | AC50 [2]: 20.9 nM (active) | AC50 [3]: 590 nM (active) | AC50 [4]: 148 nM (active) | AC50 [6]: 235 nM (active) | IC50 [7]: 332 nM (active)
